Test results: PubChem BioAssay (Tox21)
Unmarked numbers belong to inactive results. Activity calls are given as the source filed them. The call rests on the fitted dose curve; in most records, active means well fitted curve in the direction sought with a large enough effect in the repeat runs; inconclusive means weak or mixed curves; inactive means flat fitted curve, though single readings scatter.

Test: qHTS assay to test for compound auto fluorescence at 590 nm (red) in HEK293 cells (AID 720679)
Conditions: red autofluorescence 540/590 nm; series mostly up to 91.3 µM
Procedure, shortened: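 HEK293 cells (2,000/well, 10% dialyzed FBS) attached 4-5 hr, then dosed with compound or DMSO and incubated overnight at 37C, 5% CO2. Red fluorescence read at 540/590 nm, Rose Bengal sodium as reference fluorophore.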
On the % scale 0 is the no-effect control and ±100 the full control effect.

SMILES | outcome | fluorescence, % of fluorescent control
c1cnc2cc3c(cc2n1)C1CNCC3C1 | inactive | –
NC(N)=NC(=O)Cc1c(Cl)cccc1Cl | inactive | –
CC(=O)OCC1=C(C(=O)O)N2C(=O)[C@@H](NC(=O)Cc3cccs3)[C@H]2SC1 | inactive | –
NCCCCCC(=O)O | – | 0.0137% [at 18.6 µM]
CC1COC(=O)O1 (stereo unspecified) | inactive | –
OCC(CO)N[C@H]1C[C@](O)(CO)[C@@H](O)[C@H](O)[C@H]1O | inactive | –
C=C(C)C1CC=C(C)C(OC(C)=O)C1 (stereo unspecified) | inactive | –
C[N+]1([O-])CCOCC1 | inactive | –
Cc1cccc(O)c1C | inactive | –
Cc1cccc([N+](=O)[O-])c1C(=O)O | inactive | –
O=C(O)c1cc(Cl)cc(Cl)c1 | inactive | –
c1ccc2n[nH]nc2c1 | inactive | –
Nc1cc(Cl)c(-c2cc(Cl)c(N)cc2Cl)cc1Cl | inactive | –
CCCNC(C)C(=O)Nc1ccccc1C (stereo unspecified) | inactive | –
OCCN1CCNCC1 | inactive | –
C/C=C/c1ccc(OCC)c(O)c1 | inactive | –
C=CC(=O)OCCCCCCCC | inactive | –
CC(C)(C)NCC(O)c1cc(O)cc(O)c1 (stereo unspecified) | inactive | –
CC(=O)OCCOCCOCCOC(C)=O | inactive | –
CNC1(C)C2CCC(C2)C1(C)C (stereo unspecified) | inactive | –
CCC(CO)(CO)COCC(CC)(CO)CO | inactive | –
CCN1CCCC1CNC(=O)c1cc(S(=O)(=O)CC)c(N)cc1OC (stereo unspecified) | inactive | –
O=C(O)CCc1ccccc1 | inactive | –
Nc1nc2ccccc2[nH]1 | inactive | –
COC(=O)c1cccc(C(=O)OC)c1 | inactive | –
CCC[C@H](N[C@@H](C)C(=O)N1[C@H](C(=O)O)C[C@@H]2CCCC[C@@H]21)C(=O)OCC | inactive | –
